The list is not random: actives were taken first. Their share in the collection is about 19%.
TDP1 cell CPT: growth inhibition of DT40 Tdp1-/-;hTDP1 cells with camptothecin (screen for TDP1 inhibitors). Potency, µM (series often up to 46.2 µM), without a hit: top-dose activity change, negative = growth inhibition, usual class: inhibitors. chicken DT40 Tdp1-/-;hTDP1 cells + 20 nM CPT, ATP luminescence, 48 h. hit rate 12% among 420,000; note: nearly all actives have a fitted effect of over 55% in size
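Chicken DT40 Tdp1-/- cells complemented with human TDP1, 400 cells/well, exposed to compounds plus 20 nM camptothecin for at least 48 h at 37 C; viability read as ATP content by CellTiter-Glo luminescence.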
KB-3-1 cytotox: KB-3-1 parental cell cytotoxicity; hit rate 1.4% among 400,000; KB-3-1 viability, CellTiter-Glo ATP luminescence, 72 h; AID 1347075; Potency, µM (series often up to 46.1 µM), most hits filed as cytotoxic; note: nearly all actives have a fitted effect of over 60% in size
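Cytotoxicity measured as CellTiter-Glo luminescence after 72 h at 37 C. Compound titrations were pinned onto drug-naive KB-3-1 parental adenocarcinoma cells grown in DMEM with 10% FBS, and normalized data fitted to concentration-response curves.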
DT40 TDP1 no CPT: qHTS for Inhibitors of human tyrosyl-DNA phosphodiesterase 1 (TDP1): qHTS in cells in absence of CPT | DT40 Tdp1-/- hTDP1 cells, no CPT, ATP luminescence, 48 h | Potency, µM (highest dose often 46.2 µM), without a hit: at the highest dose activity change, negative = growth inhibition, hits mostly inhibitors | hit rate 15% among 420,000 | AID 686978, 2013; note: nearly all actives have a fitted effect of over 55% in size
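Readout: luminescence from CellTiter-Glo after 30 min in the dark at RT. Cells: DT40 Tdp1-/- with stable hTDP1, 400/well. Exposure: compounds alone, ≥48 hr, 37 °C.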
HT1080 IDH1KD tx: HT-1080 IDH1 knockdown cell toxicity (counter line) | HT-1080 IDH1 knockdown viability, ATP luminescence, 48 h | hit rate 2% among 360,000 | Potency, µM (titrated, usually from 46.1 µM), inactives show at the top dose activity, negative = toxicity, most hits filed as cytotoxic;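 note: 0% = DMSO wells and -100% = cell-free medium wells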
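% activity derives from luminescence (CellTiter-Glo), normalised to DMSO and no-cell wells. HT-1080-IDH1KD cells, 750/well, had 48 h compound exposure at 37 °C.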
KB-V1 cytotox: KB-V1 MDR subline cytotoxicity; KB-V1 MDR cells viability, CellTiter-Glo, 72 h; Potency, µM (top dose mostly 46.1 µM), hits mostly cytotoxic; hit rate 3.4% among 400,000; note: nearly all actives have a fitted effect of over 60% in size
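KB-V1 MDR subline cells in DMEM (phenol-red free, 10% FBS) exposed to compounds in qHTS concentration series for 72 h at 37 degrees C. Viability read by CellTiter-Glo luminescence; concentration-effect curves fitted after normalization and correction.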
HT1080-NT tox: kills 2HG-producing HT-1080-NT fibrosarcoma cells; hit rate 1.6% among 360,000; HT-1080-NT fibrosarcoma viability, CellTiter-Glo ATP luminescence, 48 h; Potency, µM (top dose mostly 46.1 µM), for inactives: top-dose activity, negative = less viability, hits mostly cytotoxic;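 note: NT is the 2HG producing partner of a matched IDH1 knockdown line; 0% = DMSO-treated cells and -100% = media-only wells without cells; nearly all actives have a fitted effect of over 55% in size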
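HT-1080-NT; 750 cells/well; 5% FBS RPMI; 48 h compound, 37 degrees C; CellTiter-Glo luminescence; curve fitting and curve-class assignment.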
Starred values were filed as active, the others as inactive; i = inactive; ? = inconclusive; / = no result given; ! = not confirmed by another sample; [ ] = another dose, or the depositor's remark. Calls come from the whole dose curve; as a rule, active = well fitted curve in the direction sought with a large enough effect; inconclusive = small, poorly fitted or top-dose-only effect, or another doubt; inactive = no such curve, though single readings can be large; an effect the other way counts as inactive or inconclusive. Unless noted, % is set by controls: 0 for no effect and ±100 for the full control effect; potency is the fitted concentration of half-maximal effect.

SMILES	TDP1 cell CPT	KB-3-1 cytotox	DT40 TDP1 no CPT	HT1080 IDH1KD tx	KB-V1 cytotox	HT1080-NT tox
COC(=O)c1ccccc1N/C=C1\CCc2c(c(C)nn2-c2ccccn2)C1=O	16µM*	i	?	0%	i	-2%
CC1CN(CC(=O)Nc2nc(-c3ccc(Cl)cc3)cs2)CC(C)O1 (centres undefined)	?	?	23µM*	-16%	?	-27%
CCC12CN3CC(CC)(CN(C1)C3c1cccc(OC)c1O)C2=O (centres undefined)	-29%	i	?	/	i	/
COc1ccc(Oc2nc(C)cc(C)c2S(=O)(=O)c2ccc(C)cc2)cc1	-19%	i	-8%	-13%	21µM*	7%
CCCCNC(=O)COC(=O)c1ccc(NC(C)=O)cc1	13%	i	-9%	26%	i	12%
O=c1cc(O)c2sc(Nc3cccc(C(F)(F)F)c3)nc2[nH]1	12µM*	i	7.3µM*	8%	i	18%
O=S(=O)(NC1CCCC1)c1ccc(S(=O)(=O)N2CCc3ccccc32)cc1	16µM*	?	16µM*	?	?	?
Cc1ccc(C)c(S(=O)(=O)Nc2ccc(-n3cnnn3)cc2)c1	?	i	?	-4%	i	-2%
C=CCC[C@H](Cc1ccc(F)cc1)C(=O)OC[C@@H](Cc1c[nH]c2ccccc12)NC(=O)[C@@H](CC=C)CC(=O)N[C@H](CO)Cc1ccccc1	18µM*	i	15µM*	-10%	i	-4%
COc1cc(NCc2ccccc2)c2ncn(C(C)C)c2c1	?	i	-28%	1%	i	0%
N#Cc1ccccc1CSc1ccc(-c2nc3ccccc3[nH]2)cn1	?	i	?	0%	?	20%
Cc1sc2ncnc(SCC(=O)Nc3cccc(S(N)(=O)=O)c3)c2c1C	0%	i	?	?	i	-19%
Cn1c(=O)c2sccc2n2c(CCCC(=O)Nc3ccc(Cl)cc3)nnc12	21µM*	i	?	/	i	/
CCOC(=O)C1CCN(S(=O)(=O)c2ccc(N3CCCCS3(=O)=O)cc2)CC1	-6%	i	-29%	/	i	/
CCOc1ccc2nc(N3CCC(C(=O)NCCCN4CCOCC4)CC3)sc2c1	-3%	i	?	-10%	i	0%
Cc1ccc(CCNS(=O)(=O)c2ccc3c(c2)NC(=O)C(C)C(=O)N3)cc1 (centres undefined)	-22%	i	23µM*	-8%	?	7%
CCCNC(=O)C1CCN(S(=O)(=O)c2ccc(Br)cc2)CC1	-22%	i	-26%	-28%	16µM*	-9%
Cc1cc(C)c(NC(=O)c2cc(S(=O)(=O)N3CCOCC3)ccc2F)c(C)c1	?	i	-23%	-5%	i	0%
CCNc1oc(/C=C/c2ccc(OCC)cc2)nc1C#N	7.3µM*	?	8.2µM*	?	i	-15%
COC(=O)Cn1c(=N)n(CCN2CCCCC2)c2ccccc21	3%	i	2%	9%	i	10%
O=C(NCc1ccco1)c1cc(-c2cccs2)nc2ccccc12	?	i	?	-11%	?	-10%
CCOC(=O)c1ccc(NC(=O)CC2C(=O)N(c3ccc(C)cc3)C(=O)N2C2CCCCC2)cc1 (centres undefined)	-25%	i	-16%	/	i	/
CCSc1cc(C)nc2c(-c3ccccc3)c(C)nn12	-8%	i	-16%	8%	i	2%
COc1ccc(CN2C(=O)CCC2(C)C(=O)NC2CCCCCC2)cc1 (centres undefined)	4%	i	3%	7%	15µM*	1%
COc1cc(-c2noc(C)c2C#CCO)cc(OC)c1OC	?	i	13µM*!	2%	?	15%
CCCNC(=O)C1(C)CCN(C(=O)Cc2ccc3ccccc3c2)C1 (centres undefined)	?	i	?	12%	i	2%

Screens (PubChem)
